For assay [1], the system named is Plasmodium falciparum Sir2 (PF13_0152, Sir2A). Nature of the assay: pfSir2 binders on small-molecule microarrays, primary screen, biochemical, small-molecule microarray, 635 nm fluorescence (AID 1098).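 Note: score merges spot fluorescence intensity with its signal-to-noise ratio.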 Conditions: small-molecule microarray binding, fluorescence 635 nm; higher = more signal.
The nature of assay [2]: small-molecule microarray binders of probe aDKK1, primary screen, biochemical, biotinylated probe, 635/667 nm fluorescence (AID 1099).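 Note: score merges 667nm spot fluorescence with signal to noise across triplicate slides; reference of the scale not given here.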 To be noted: higher = more signal.
The nature of assay [3]: small-molecule microarray binders of probe aCHRDL2, primary screen, biochemical, biotinylated probe, 635/667 nm fluorescence (AID 1100). To be noted: higher = more signal.
Assay [4] is described as follows: splicing luciferase reporter signal modulators, primary screen, spliceosome inhibition project, cell-based, HEK293, splice +/- reporter (AID 1101).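 Note: HEK293 cells carrying a splicing-competent luciferase reporter gene; test concentration not given here.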 Conditions: luminescence, 24 h, higher = more signal, called active from +8 up or from −8 down.
Assay [5] concerns the target Fibroblast growth factor 10 (Homo sapiens) (UniProt O15520). In words: FGF10 binders on small-molecule microarrays, primary screen, biochemical, small-molecule microarray, 635 nm fluorescence (AID 1102). Conditions: FGF10 binding, fluorescence 635 nm, higher = more signal.
Assay [6] relates to glycogen synthase kinase-3 (GSK3A per assay name; protocol says GSK3B). In words: GSK3 binders on small-molecule microarrays, primary screen, biochemical, small-molecule microarray, 635 nm fluorescence, GSK3A (AID 1103). Note: the record names both GSK3A and GSK3B. Conditions: small-molecule microarray binding, fluorescence 635 nm; higher = more signal.
Assay [7] has as its target Epidermal growth factor receptor (Homo sapiens) (UniProt P00533). In words: EGFR binders on small-molecule microarrays, primary screen, biochemical, small-molecule microarray, 635 nm fluorescence (AID 1104).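 Note: score merges 667 nm emission intensity with spot signal to noise over triplicate slides.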 Conditions: EGFR binding, higher = more signal.
Assay [8] deals with Follistatin-related protein 3 (Homo sapiens) (UniProt O95633). In words: FSTL3 binders on small-molecule microarrays, primary screen, biochemical, small-molecule microarray, 635 nm fluorescence (AID 1105).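 Note: score merges emission near 667 nm and signal to noise per printed spot across three slides.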 Conditions: FSTL3 binding, higher = more signal.
In assay [9] the target is Dickkopf-related protein 1 (Homo sapiens) (UniProt O94907). In words: DKK1 binders on small-molecule microarrays, primary screen, biochemical, small-molecule microarray, 635 nm fluorescence scan (AID 1106).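 Note: score merges emission near 667 nm with signal to noise over three replicate slides.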 To be noted: DKK1 binding, higher = more signal.
Assay [10] has as its system Inhibin beta A chain (activin A). Nature of the assay: INHBA (activin A) binders on microarrays, primary screen, biochemical, small-molecule microarray, 635 nm fluorescence scan (AID 1107).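 Note: mouse activin A protein probed at 4.33 µg/mL on printed slides; score merges bound-protein fluorescence near 667 nm with spot signal-to-noise.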 To be noted: small-molecule microarray binding, higher = more signal.

17 compounds from PubChem BioAssay can be followed below.

The source made the active and inactive calls.

Sequence of Fibroblast growth factor 10 (Homo sapiens) (O15520 whole entry, looked up): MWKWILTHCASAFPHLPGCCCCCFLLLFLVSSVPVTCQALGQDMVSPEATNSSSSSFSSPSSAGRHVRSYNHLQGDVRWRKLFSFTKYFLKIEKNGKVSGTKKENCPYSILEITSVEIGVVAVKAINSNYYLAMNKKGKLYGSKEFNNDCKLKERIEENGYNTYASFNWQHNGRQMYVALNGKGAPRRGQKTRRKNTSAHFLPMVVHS
Sequence of Epidermal growth factor receptor (Homo sapiens) (P00533 whole entry, looked up): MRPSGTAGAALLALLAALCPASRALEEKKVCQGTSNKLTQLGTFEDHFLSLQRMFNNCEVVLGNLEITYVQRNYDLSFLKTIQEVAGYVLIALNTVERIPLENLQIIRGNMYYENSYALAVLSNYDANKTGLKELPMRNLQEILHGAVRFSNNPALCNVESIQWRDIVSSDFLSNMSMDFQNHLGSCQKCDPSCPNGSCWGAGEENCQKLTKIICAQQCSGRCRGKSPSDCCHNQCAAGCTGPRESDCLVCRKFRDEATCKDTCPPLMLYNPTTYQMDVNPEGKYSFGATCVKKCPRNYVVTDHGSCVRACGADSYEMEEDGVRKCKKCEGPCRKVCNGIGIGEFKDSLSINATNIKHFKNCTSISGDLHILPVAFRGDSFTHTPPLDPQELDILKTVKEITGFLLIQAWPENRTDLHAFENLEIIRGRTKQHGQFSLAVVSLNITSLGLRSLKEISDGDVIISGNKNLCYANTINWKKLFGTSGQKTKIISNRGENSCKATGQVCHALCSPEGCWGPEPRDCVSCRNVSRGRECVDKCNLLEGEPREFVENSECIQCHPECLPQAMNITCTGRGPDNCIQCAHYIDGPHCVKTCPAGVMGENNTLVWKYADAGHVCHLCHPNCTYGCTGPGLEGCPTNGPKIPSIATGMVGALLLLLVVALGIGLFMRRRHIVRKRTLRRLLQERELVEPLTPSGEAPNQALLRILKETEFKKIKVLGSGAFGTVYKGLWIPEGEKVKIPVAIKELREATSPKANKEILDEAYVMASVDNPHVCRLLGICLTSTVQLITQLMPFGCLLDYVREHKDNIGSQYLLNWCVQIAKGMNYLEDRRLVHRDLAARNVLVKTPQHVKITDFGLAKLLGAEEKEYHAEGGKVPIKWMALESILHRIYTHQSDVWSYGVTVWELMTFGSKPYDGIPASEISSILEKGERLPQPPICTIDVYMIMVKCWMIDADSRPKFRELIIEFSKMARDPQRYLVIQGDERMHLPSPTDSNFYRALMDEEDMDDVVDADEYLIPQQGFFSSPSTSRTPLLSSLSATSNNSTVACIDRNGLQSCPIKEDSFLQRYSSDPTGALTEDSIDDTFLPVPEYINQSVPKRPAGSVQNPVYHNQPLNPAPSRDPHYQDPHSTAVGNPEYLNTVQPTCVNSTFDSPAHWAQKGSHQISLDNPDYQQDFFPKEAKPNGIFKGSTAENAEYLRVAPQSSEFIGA
Sequence of Follistatin-related protein 3 (Homo sapiens) (O95633 whole entry, looked up): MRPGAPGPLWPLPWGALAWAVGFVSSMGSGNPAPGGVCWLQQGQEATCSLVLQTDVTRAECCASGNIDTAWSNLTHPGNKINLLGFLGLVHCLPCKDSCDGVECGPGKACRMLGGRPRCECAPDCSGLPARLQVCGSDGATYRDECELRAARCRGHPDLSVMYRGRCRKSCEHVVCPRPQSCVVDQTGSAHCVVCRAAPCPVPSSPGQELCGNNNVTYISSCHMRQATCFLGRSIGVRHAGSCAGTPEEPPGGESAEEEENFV
Sequence of Dickkopf-related protein 1 (Homo sapiens) (O94907 whole entry, looked up): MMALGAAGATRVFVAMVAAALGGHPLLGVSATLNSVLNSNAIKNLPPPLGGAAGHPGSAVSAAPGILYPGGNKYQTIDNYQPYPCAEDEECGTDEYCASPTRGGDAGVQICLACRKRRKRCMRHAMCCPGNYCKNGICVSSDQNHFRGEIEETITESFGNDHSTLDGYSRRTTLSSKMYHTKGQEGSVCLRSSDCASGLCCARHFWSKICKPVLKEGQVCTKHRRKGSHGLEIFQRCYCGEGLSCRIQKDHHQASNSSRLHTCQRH

With `C=C(/C(=C/C[C@H](OC(=O)c1ccncc1)c1cccc(OCCO)c1)c1cnc2ccccc2c1)C(C)C`, the composite z-score in [1] is 0.411; in [2], -0.0011; in [3], 0.454; in [5], 1.47; in [6], 1.18; in [7], 0.539. Further, the composite z-score in assay [8] came to 1.51; in assay [9], 0.739; in assay [10], 1.68. In [4], the z-score was -1.46 (inactive).
With `CC(C)CCC[C@@H](C)[C@H]1CC[C@@]2(C)C3=C(CC[C@]12C)[C@@]1(C)CC[C@H](OC(=O)c2ccccc2)C(C)(C)C1CC3` (stereo not given in full), the composite z-score in [1] is 0.238; in assay [2], -0.279; in assay [3], -0.501; in assay [5], 0.155; in [6], 0.21; in assay [7] it was 0.375. In addition, the composite z-score was 0.429 in assay [8], 0.61 in assay [9] and -0.0754 in assay [10]. Besides, the z-score in assay [4] was -1.54 (inactive).
In the case of `CN(C)C(=O)[C@]1(CCS(=O)(=O)c2ccccc2)N=C(c2ccc(OCCCO)cc2)O[C@@H]1c1ccccc1`, the composite z-score in [1] is 1.45; in assay [2] it was 0.483; in [3] it was 0.515; in assay [5], 1.48; in assay [6], 1.26; in assay [7], -0.0269. The composite z-score is 0.552 in assay [8], -0.323 in assay [9] and 0.82 in assay [10]. Also, the z-score in [4] is -0.621 (inactive).
Consider `COc1cc(NN2C(C(O)c3ccccc3)C=CC3C(=O)N(C)C(=O)C32)cc(OC)c1OC` (stereo not given), for which the composite z-score in [1] came to 0.618; in assay [2] it was 0.195; in assay [3], 0.8; in assay [5], 0.422; in assay [6] it was 0.843; in [7], 0.187. Moreover, the results for the composite z-score in assay [8], in assay [9] and in assay [10] were 0.362, -0.186 and 0.784, respectively. Besides, the z-score in assay [4] is -0.676 (inactive).
Regarding `C[C@]1(C(=O)NCCN2CCOCC2)c2ccccc2C(=O)N(Cc2cc(F)cc(C(F)(F)F)c2)[C@H]1c1ccc(CO)cc1`, the composite z-score was 1.81 in assay [1]; -0.0342 in assay [2]; 0.841 in assay [3]; -0.134 in assay [5]; -0.626 in assay [6]; -1.01 in [7]. Also, the composite z-score in assay [8] was -0.0362; in assay [9], -0.876; in [10], 0.59. Besides, the z-score in [4] was -0.0156 (inactive).
On to `O=c1cccc(-c2ccc(F)cc2)o1`, for which the composite z-score in [1] was 0.347; in assay [2], 0.328; in assay [3], -0.3; in assay [5] it was 0.948; in assay [6], 0.716; in [7] it was 0.444. In addition, the composite z-score came to 0.74 in [8], 0.399 in [9] and 0.457 in [10]. In addition, the z-score in assay [4] was 0.362 (inactive).
Consider `O=c1cccc(-c2ccco2)o1`, for which the composite z-score in assay [1] is 1.28; in assay [2] it was -0.148; in assay [3] it was -0.617; in [5] it was 0.955; in assay [6], 0.829; in [7] it was 0.693. In addition, the composite z-score in assay [8] came out at 1.02; in [9], 1.16; in assay [10], 1.24. Also, the z-score in assay [4] was 0.935 (inactive).
Take `COCC(=C=CC[C@@H](O)c1cccc(OCCO)c1)CCO`: the composite z-score in assay [1] is 1.03; in [2] it was 0.0771; in [3], 0.268; in assay [5] it was 0.984; in assay [6], 0.162; in assay [7], -0.846. Besides, the figures for the composite z-score in assay [8], in assay [9] and in [10] were 0.167, -0.111 and 0.598, respectively. Moreover, the z-score in assay [4] is 0.317 (inactive).
Consider `CC1(C)C(=O)C(c2ccccc2)=C2CN3C(=O)N(CCc4ccccc4)C(=O)C3(Cc3ccc(F)cc3)C=C21` (stereo not given), for which the composite z-score was 0.251 in assay [1]; 1.19 in assay [2]; 1.24 in assay [3]; -0.236 in [5]; -0.556 in assay [6]; -0.554 in [7]. Also, the composite z-score in assay [8] was -0.0423; in [9], -1.11; in assay [10], 0.958. Further, the z-score in [4] was -0.274 (inactive).
Consider `C=CCC(OC(C)=O)[C@@H]1[C@@H](N(Cc2cccc3ccccc23)C(=O)c2cccc3ccccc23)c2cc(OCCCO)ccc2N1C(=O)c1ccc2ccccc2c1` (stereo not given in full), for which the composite z-score in assay [1] is -0.131; in assay [2], 0.0281; in assay [3] it was 0.0611; in [5], 0.523; in assay [6], -0.0993; in assay [7] it was 0.187. Further, the composite z-score in [8] was determined as 0.423; in assay [9], 0.226; in assay [10], 1.41. Besides, the z-score in assay [4] is -0.888 (inactive).
For the compound `NCCCCCNC(=O)[C@@H]1C[C@@H]2C(=O)N3CCC[C@H]3C(=O)N2[C@@H]1c1ccc(O)cc1`, the composite z-score in [1] turned out to be 1.1; in assay [2], 0.919; in assay [3], 0.857; in assay [5], 0.927; in [6] it was 1.14; in assay [7] it was 0.114. Also, the composite z-score in assay [8] was 0.495; in assay [9], 0.853; in assay [10], 0.98. For the same compound, the z-score in assay [4] was -0.274 (inactive).
Consider `C=CCC(OC(C)=O)[C@@H]1[C@@H](N(Cc2cccc3ccccc23)C(=O)c2ccc(-c3ccccc3)cc2)c2cc(OCCCO)ccc2N1C(=O)c1ccc(-c2ccccc2)cc1` (stereo not given in full), for which the composite z-score in [1] was 0.122; in assay [2] it was 0.508; in assay [3], 0.75; in assay [5], -0.221; in assay [6], -0.0259; in assay [7] it was -0.151. Besides, the composite z-score in assay [8] is 0.143; in [9], -0.242; in assay [10], 0.967. For the same compound, the z-score in assay [4] is -0.698 (inactive).
Consider `CO[C@H]1O[C@H](CO)[C@@H](OC(=O)Nc2ccc(C#N)cc2)[C@@H]2OC(=O)[C@H](Cc3cccc(Br)c3)C/C=C/C[C@@H](Cc3cccc(Br)c3)C(=O)O[C@@H]12`, for which the composite z-score in assay [1] is 0.717; in assay [2], 0.617; in assay [3], 0.534; in assay [5], 0.788; in assay [6] it was -0.037; in assay [7], 0.223. Besides, the results for the composite z-score in assay [8], in [9] and in [10] were 0.707, 0.336 and -0.247, respectively. Further, the z-score in assay [4] was 1.5 (inactive).
For `C=C[C@@H](C)[C@@H](OC(=O)Nc1ccc(SC)cc1)c1ccc(OCCO)cc1`, the composite z-score is 1.4 in assay [1]; -0.289 in assay [2]; 0.753 in assay [3]; 0.472 in assay [5]; 0.335 in [6]; 0.0159 in [7]. For the same compound, the composite z-score in assay [8] was 0.426; in [9], -0.185; in assay [10] it was 0.0303. For the same compound, the z-score in assay [4] is -1.01 (inactive).
As for `[N-]=[N+]=Nc1ccccc1C[C@]1(C(=O)NCc2ccccc2)COC(c2ccc(OCCCO)cc2)=N1`, the composite z-score is 1.26 in assay [1]; 0.187 in [2]; 0.869 in assay [3]; 1.16 in assay [5]; 1.23 in [6]; -0.404 in [7]. Further, the figures for the composite z-score in [8], in assay [9] and in assay [10] were 1.01, -0.537 and 0.386, respectively. Also, the z-score in [4] is 0.439 (inactive).
For the compound `CCCNC(=O)[C@@]1(Sc2ccc(C)cc2)CC(=O)N(C2CCCCC2)[C@@H]1c1ccc(CO)cc1I`, the composite z-score was 1.56 in [1]; 0.548 in [2]; 0.91 in assay [3]; 0.382 in assay [5]; 0.718 in assay [6]; -0.0215 in assay [7]. Also, the composite z-score in assay [8] was 0.192; in assay [9] it was -0.122; in [10], -0.277. In addition, the z-score in assay [4] was -0.703 (inactive).
Consider `Cc1ccc(S[C@]2(C(=O)NC(C)C)CC(=O)N(Cc3ccccc3Cl)[C@@H]2c2ccc(CO)cc2)cc1`, for which the composite z-score was 1.23 in [1]; 0.17 in assay [2]; 0.865 in assay [3]; -0.465 in [5]; -0.628 in assay [6]; -1.04 in assay [7]. In addition, the composite z-score in [8] is -1.2; in assay [9], -1.47; in assay [10] it was -0.318. In [4], the z-score is -0.864 (inactive).
